# Values without a mark were called inactive. How the calls were made is not given here.
# Assay: Vero 76 cell cytotoxicity, cytotoxicity control for VEEV inhibitor project, set 8 (AID 651735)
# Settings: Vero 76 cells viability; series mostly up to 50 µM; viability: at the top concentration
row,Structure (SMILES),viability [%]
1,CN1CCN(C)C(=Nc2ccc(C#N)cc2C(=O)Nc2ccccc2)C1,91.2
2,COc1ccc(Nc2nc(=O)c3cccnc3s2)cc1,94.6
3,CN1CCN(C)C(=Nc2ccc([N+](=O)[O-])cc2C(=O)Nc2ccccc2)C1,88.6
4,O=c1c2cc(F)c(F)cc2nc(CN2CCNCC2)n1-c1ccccc1,99.6
5,CN1CCN(C)C(=Nc2ccc([N+](=O)[O-])cc2C(=O)Nc2ccccc2F)C1,94.6
6,COc1ccc(NC(=O)c2cc([N+](=O)[O-])ccc2N=C2CN(C)CCN2C)cc1,101
7,CN(c1ccc(OCc2ccccc2)cc1)c1nc(=O)c2cccnc2s1,83.4
8,O=c1c2cc([N+](=O)[O-])ccc2nc(CN2CCCNCC2)n1-c1ccccc1,90.8
9,CCN1CCN(Cc2nc3ccc([N+](=O)[O-])cc3c(=O)n2-c2ccccc2F)CC1,87.5
10,O=c1c2cc([N+](=O)[O-])ccc2nc(CN2CCCNC2)n1-c1ccccc1,91.1
11,CCN1CCN(Cc2nc3ccc(-c4ccccn4)cc3c(=O)n2-c2ccccc2)CC1,89.5
12,COc1ccc(CNc2nc(=O)c3cccnc3s2)cc1,96.2
13,CCN1CCN(C2c3ncccc3C(=O)N2c2ccccc2)CC1 (stereo not drawn),95.4
